# Test results from PubChem BioAssay (NCATS).
# Results filed as inconclusive are left out. Values without a mark were called inactive. Calls of active or inactive are those of the source. Calls come from the whole dose curve; as a rule, active = well fitted curve in the direction sought with a large enough effect; inconclusive = small, poorly fitted or top-dose-only effect, or another doubt; inactive = no such curve, though single readings can be large; an effect the other way counts as inactive or inconclusive.
# Legend:
# HaCat [1] = test: Cytotoxic Profiling of Annotated Libraries Using Quantitative High-Throughput Screening (AID 1296008); details: Five cell lines viability, CellTiter-Glo ATP luminescence, 48-72 h; max response: active compounds read low; note: nearly all actives have a fitted effect of over 60% in size; note: potency is the fitted concentration of half-maximal effect; for max response: % is set by controls: 0 for no effect and ±100 for the full control effect
# Summary of the method: (§1)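 Cytotoxicity was measured as CellTiter-Glo ATP luminescence, read after 10 min at room temperature. Compound treatment of the cells lasted 48 or 72 hr at 37 degrees Celsius in a qHTS format.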
# KB-3-1 = test: as above; details: Five cell lines viability, CellTiter-Glo ATP luminescence, 48-72 h; max response: active compounds read low
# Summary of the method: as §1
# HACAT [2] = test: qHTS assay to identify novel small-molecules to repurpose for Merkel cell carcinoma treatment (AID 1296009); details: MCC and control cell lines, CellTiter-Glo viability, 72 h; series mostly up to 44.8 µM; note: nearly all actives have a fitted effect of over 60% in size
# Summary of the method: (§2)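 72 hr, 37 degree celsius; NPC 8-pt / MIPE 11-pt dose response; compound pinned in DMSO; CellTiter-Glo, 10 min RT, luminescence; normalized to no-cell and DMSO controls.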
# HEK293T [3] = test: as above; details: MCC and control cell lines, CellTiter-Glo viability, 72 h; at 44.8 µM (top of the series) unless noted
# Summary of the method: as §2
# C33A = test: Primary qHTS to identify gynecologic anti-cancer compounds using libraries of approved drugs and bioactive compounds (AID 1345084); details: Gynecologic cancer cell panel viability, ATPlite luminescence, 48 h; series mostly up to 57.5 µM; note: nearly all actives have a fitted effect of over 55% in size; note: potency is the fitted concentration of half-maximal effect
# Summary of the method: (§3)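 In this quantitative HTS, cell killing is estimated from loss of ATP-dependent luciferase light. Cells see five compound concentrations over a 48 h exposure.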
# CASKI = test: as above; details: Gynecologic cancer cell panel viability, ATPlite luminescence, 48 h; series mostly up to 57.5 µM
# Summary of the method: as §3
# Es-2 = test: as above; details: Gynecologic cancer cell panel viability, ATPlite luminescence, 48 h; series mostly up to 57.5 µM
# Summary of the method: as §3
# HeLa = test: as above; details: Gynecologic cancer cell panel viability, ATPlite luminescence, 48 h; series mostly up to 57.5 µM
# Summary of the method: as §3
# Hek293T [4] = test: as above; details: Gynecologic cancer cell panel viability, ATPlite luminescence, 48 h, control line for the selectivity index; series mostly up to 57.5 µM
# Summary of the method: as §3
# JEG-3 = test: as above; details: Gynecologic cancer cell panel viability, ATPlite luminescence, 48 h; series mostly up to 57.5 µM
# Summary of the method: as §3
# OV90 = test: as above; details: Gynecologic cancer cell panel viability, ATPlite luminescence, 48 h; series mostly up to 57.5 µM
# Summary of the method: as §3
# NIH3T3 = test: Cytotoxic Profiling of Annotated Libraries Using Quantitative High-Throughput Screening (AID 1296008); details: Five cell lines viability, CellTiter-Glo ATP luminescence, 48-72 h; max response: active compounds read low; note: nearly all actives have a fitted effect of over 60% in size; note: potency is the fitted concentration of half-maximal effect; for max response: % is set by controls: 0 for no effect and ±100 for the full control effect
# Summary of the method: as §1
# CAOV3 = test: Primary qHTS to identify gynecologic anti-cancer compounds using libraries of approved drugs and bioactive compounds (AID 1345084); details: Gynecologic cancer cell panel viability, ATPlite luminescence, 48 h; series mostly up to 57.5 µM; note: nearly all actives have a fitted effect of over 55% in size; note: potency is the fitted concentration of half-maximal effect
# Summary of the method: as §3
smiles,measurement,setting,value
Cc1cccc(-c2[nH]c(Cc3cccc(C(N)=O)c3)nc2-c2ccc3nccnc3c2)n1,outcome,HaCat [1],inactive
same,max response,KB-3-1,-5.51%
same,Potency,HACAT [2],inactive
same,outcome,HEK293T [3],inactive
same,Potency,C33A,inactive
same,Potency,CASKI,inactive
same,Potency,Es-2,inactive
same,Potency,HeLa,inactive
same,Potency,Hek293T [4],inactive
same,Potency,JEG-3,inactive
same,Potency,OV90,inactive
Cc1c(C(=O)N2CCOc3ccc(-c4ccc(N)nc4)cc3C2)ccc(S(C)(=O)=O)c1F,max response,HaCat [1],2.5%
same,Potency,KB-3-1,7.31 µM (active)
same,Potency,NIH3T3,11.6 µM (active)
same,Potency,JEG-3,inactive
C#CCN(Cc1cc2c(=O)[nH]c(C)nc2cc1Br)c1ccc(C(=O)NCc2cccnc2)cc1,Potency,HaCat [1],41.1 nM (active)
same,Potency,KB-3-1,0.0052 µM (active)
same,Potency,NIH3T3,0.0092 µM (active)
same,Potency,CASKI,447 nM (active)
Nc1nc2c(ncn2[C@@H]2O[C@@H]3COP(=O)(O)O[C@H]3[C@H]2O)c(=O)[nH]1,outcome,HaCat [1],inactive
same,outcome,KB-3-1,inactive
same,Potency,HACAT [2],inactive
same,Potency,C33A,inactive
same,Potency,CAOV3,inactive
same,Potency,CASKI,inactive
same,Potency,Es-2,inactive
same,Potency,HeLa,inactive
same,Potency,Hek293T [4],inactive
same,Potency,JEG-3,inactive
same,Potency,OV90,inactive
COc1cc2ncnc(Nc3ccc(F)c(Cl)c3)c2cc1NC(=O)/C=C/CN1CCCCC1,Potency,HaCat [1],41.1 nM (active)
same,Potency,KB-3-1,13 µM (active)
same,Potency,NIH3T3,16.4 µM (active)
same,Potency,CAOV3,22.4 µM (active)
same,Potency,OV90,inactive
COc1cc(C(=O)NC2CCN(C)CC2)ccc1Nc1ncc2c(n1)N(C1CCCC1)CC(F)(F)C(=O)N2C,Potency,HaCat [1],116 nM (active)
same,Potency,KB-3-1,0.0058 µM (active)
same,Potency,NIH3T3,2.06 µM (active)
same,Potency,CAOV3,25.1 µM (active)
same,Potency,OV90,22.4 µM (active)
C[C@H]1[C@H](O)O[C@@H]2O[C@@]3(C)CC[C@H]4[C@H](C)CC[C@@H]1[C@@]24OO3,Potency,HaCat [1],6510 nM (active)
same,Potency,KB-3-1,16.4 µM (active)
same,Potency,NIH3T3,13 µM (active)
same,Potency,HeLa,12600 nM (active)
same,Potency,Hek293T [4],8.91 µM (active)
same,Potency,OV90,inactive
C[C@@H]1CCC2C(C)(C)[C@H](O)CC[C@]2(C)[C@@]12Cc1c(O)cc3c(c1O2)CN([C@@H](CCC(=O)O)C(=O)O)C3=O (some centres undefined),outcome,HaCat [1],inactive
same,max response,KB-3-1,6.48%
same,Potency,HACAT [2],inactive
same,outcome,HEK293T [3],inactive [at 17.4 µM]
same,Potency,C33A,inactive
same,Potency,CAOV3,inactive
same,Potency,CASKI,inactive
same,Potency,Es-2,inactive
same,Potency,HeLa,inactive
same,Potency,Hek293T [4],inactive
same,Potency,JEG-3,inactive
same,Potency,OV90,inactive
CCCNc1ccc2ncc(-c3ccc4[nH]ncc4c3)n2n1,Potency,HaCat [1],411 nM (active)
same,Potency,KB-3-1,1.3 µM (active)
same,Potency,NIH3T3,3.26 µM (active)
same,Potency,CASKI,8910 nM (active)
same,Potency,HeLa,4470 nM (active)
same,Potency,Hek293T [4],2 µM (active)
CN(C)C1CCN(C(=O)c2ccc(NC(=O)Nc3ccc(-c4nc(N5CCOCC5)nc(N5CCOCC5)n4)cc3)cc2)CC1,Potency,HaCat [1],116 nM (active)
same,Potency,KB-3-1,0.058 µM (active)
same,Potency,NIH3T3,0.13 µM (active)
same,Potency,CASKI,282 nM (active)
same,Potency,HeLa,562 nM (active)
same,Potency,Hek293T [4],0.398 µM (active)
CC(=O)OC/C=C(\C)C(CC1C(C)=C(OC(C)=O)C(=O)C2C(C)(C)C(O)CCC12C)OC(C)=O (centres undefined),outcome,HaCat [1],inactive
same,outcome,KB-3-1,inactive
same,Potency,HACAT [2],inactive
same,Potency,C33A,inactive
same,Potency,CAOV3,inactive
same,Potency,CASKI,inactive
same,Potency,Es-2,inactive
same,Potency,HeLa,inactive
same,Potency,Hek293T [4],inactive
same,Potency,JEG-3,inactive
same,Potency,OV90,inactive
CNC(=O)c1ccccc1Nc1nc(Nc2ccc(N3CCNCC3)cc2)ncc1Cl,Potency,HaCat [1],9.2 nM (active)
same,Potency,KB-3-1,0.0259 µM (active)
same,Potency,NIH3T3,0.082 µM (active)
same,Potency,CASKI,355 nM (active)
same,Potency,Es-2,2.24 µM (active)
same,Potency,HeLa,39.8 nM (active)
same,Potency,Hek293T [4],0.631 µM (active)
CCOC(=O)Nc1cc(-c2ccc(C)c(NS(C)(=O)=O)c2)nn2c(C)nnc12,Potency,HaCat [1],651 nM (active)
same,Potency,KB-3-1,10.3 µM (active)
same,Potency,NIH3T3,9.2 µM (active)
same,Potency,Es-2,12.6 µM (active)
same,Potency,OV90,12.6 µM (active)
N#Cc1cnc2cnc(NCc3cccnc3)cc2c1Nc1ccc(F)c(Cl)c1,Potency,HaCat [1],20600 nM (active)
same,max response,KB-3-1,-15.8%
same,max response,NIH3T3,-8.77%
same,Potency,HeLa,inactive
same,Potency,JEG-3,inactive
O=C(CSc1nc2c(c(=O)n1-c1ccccc1)SCC2)Nc1ccc(-c2ccccc2)cn1,max response,HaCat [1],-7.15%
same,Potency,KB-3-1,0.0461 µM (active)
same,Potency,NIH3T3,0.058 µM (active)
same,Potency,Es-2,0.224 µM (active)
same,Potency,HeLa,158 nM (active)
same,Potency,OV90,1.26 µM (active)
CCc1cnn2c(NCc3ccc[n+]([O-])c3)cc(N3CCCCC3CCO)nc12 (centres undefined),Potency,HaCat [1],46.1 nM (active)
same,Potency,KB-3-1,0.0092 µM (active)
same,Potency,NIH3T3,0.0651 µM (active)
same,Potency,JEG-3,inactive
same,Potency,OV90,inactive
COc1cc2c(cc1OC)[C@@H]1[C@H](O)[C@@H](OC)C=C3CCN(C2)[C@H]31,max response,HaCat [1],-24.8%
same,Potency,KB-3-1,7.18 µM (active)
same,Potency,NIH3T3,3.6 µM (active)
same,Potency,HeLa,inactive
same,Potency,JEG-3,inactive
CS(=O)(=O)NCC1CCC(Nc2nc3c(s2)CCSc2ccccc2-3)CC1 (centres undefined),outcome,HaCat [1],inactive
same,max response,KB-3-1,-22.2%
same,Potency,HACAT [2],inactive
same,Potency,C33A,inactive
same,Potency,CAOV3,inactive
same,Potency,CASKI,inactive
same,Potency,Es-2,inactive
same,Potency,HeLa,inactive
same,Potency,Hek293T [4],inactive
same,Potency,JEG-3,inactive
